Assay outcomes from PubChem BioAssay.
CYP2C9 activ = human CYP2C9 activators, primary screen, biochemical, luminescence; Cytochrome P450 2C9 (Homo sapiens), P11712; recombinant CYP2C9, luciferin-H conversion; stronger effect = higher value; factor 1 = untreated enzyme, 0 = blocked; activation factor at 5 µM; 96,000 tested, 1.4% active; AID 1024, 2008;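 active means activation factor of 2 or more for CYP2C9 at a 5 µM dose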;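 further: 0 = sulfaphenazole-blocked wells and 1 = vehicle-only wells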
Target sequence (P11712 whole entry, looked up): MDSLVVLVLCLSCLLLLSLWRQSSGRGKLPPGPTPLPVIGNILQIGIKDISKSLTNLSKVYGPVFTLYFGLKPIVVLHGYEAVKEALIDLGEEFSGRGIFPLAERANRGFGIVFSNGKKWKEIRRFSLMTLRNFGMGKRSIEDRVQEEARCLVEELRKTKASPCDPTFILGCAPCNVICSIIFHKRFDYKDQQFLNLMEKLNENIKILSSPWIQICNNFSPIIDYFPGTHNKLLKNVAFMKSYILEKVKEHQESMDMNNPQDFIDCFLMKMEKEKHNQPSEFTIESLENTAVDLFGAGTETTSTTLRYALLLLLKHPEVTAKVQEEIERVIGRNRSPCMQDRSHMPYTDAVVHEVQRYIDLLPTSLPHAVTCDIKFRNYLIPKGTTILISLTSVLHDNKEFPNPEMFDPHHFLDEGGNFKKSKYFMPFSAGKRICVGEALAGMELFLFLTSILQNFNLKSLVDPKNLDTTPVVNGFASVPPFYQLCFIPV
CYP2C9 inhib = blockers of cytochrome P450 2C9 activity – biochemical, luminescence, ADME assay, primary screen | AID 777, 2007 | inhibition, % at 5 µM | 96,000 tested, 20% active | CYP2C9 Supersomes, luciferin-H conversion;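 active means blocking of liver enzyme CYP2C9 beyond about 50% at 5 µM, limit read from the data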
CYP2C19 act = human CYP2C19 activators, primary screen, biochemical, luminescence; Cytochrome P450 2C19 (Homo sapiens), P33261; AID 1025, 2008; activation factor at 5 µM; 96,000 tested, under 10 active; recombinant CYP2C19, luciferin-H EGE luminescence; stronger effect = higher value; 0 = fully inhibited enzyme, 1 = untreated enzyme;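 active means activation factor of at least 2 at 5 µM in the primary screen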;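 further: 0 = wells with 2.5 mM tranylcypromine and 1 = vehicle-only wells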
CYP2C19 inhib = blockers of cytochrome P450 2C19 activity – biochemical, luminescence, ADME assay, primary screen | AID 778, 2007 | CYP2C19 Supersomes, luciferin-H EGE luminescence, 30 min | P33261 | 96,000 tested, 21% active | inhibition, % at 5 µM;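 active means CYP2C19 inhibition above a set limit at 5 µM in the primary screen, cut at about 50% in these data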;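 further: plate controls were negative control wells for no effect and 2.5 mM tranylcypromine positive control for full effect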
* = called active by the depositor. Hits are enriched below; roughly 31% of the tested compounds scored in any of these assays.

SMILES | CYP2C9 activ | CYP2C9 inhib | CYP2C19 act | CYP2C19 inhib
O=C(OCCN1C(=O)c2ccccc2C1=O)c1cnccn1 | 0.9 | 9 | 0.9 | 9
NC(=O)c1c(NC(=O)CSc2nnc(-c3ccccc3)n2CC2CCCO2)sc2c1CCC2 (stereo not given) | 0.1 | 91* | 0.2 | 80*
CC(=O)N1CCN(S(=O)(=O)c2ccc(S(=O)(=O)NCC(C)C)cc2)CC1 | 1.1 | -9 | 1.1 | -14
CCOC(=O)/C(N=Nc1c(Br)cc(Br)cc1Br)=C(\C)O | 0.8 | 22 | 0.8 | 18
COc1ccc(C(=O)CCC(=O)O)cc1 | 1 | 0 | 1 | 2
CCn1c(/C=C2\C(=O)N(C)c3ccccc32)nc2ccccc2c1=O | 0.8 | 22 | 0.8 | 15
Cc1cc(-c2ccccc2)nc2[nH]n(-c3ccccc3)c(=O)c12 | 0.4 | 59* | 0.9 | 10
c1ccc(COc2ccc(-c3csnn3)cc2)cc1 | 0.5 | 45 | 0.3 | 68*
CCc1nc(N)c(C#N)c(-c2cccnc2)c1C | 1.1 | -11 | 1 | 3
OCCCc1nc2n(n1)C(c1cccs1)C=C(c1ccccc1)N2 (stereo not given) | 0 | 96* | 0.4 | 58*
CC(=O)/C(=N\Nc1ccc(C)cc1)N1CCOCC1 | 0.6 | 36 | 0.2 | 80*
CCOC(=O)c1ccc(NC(=O)C(CC)(CC)C(=O)OCC)cc1 | 0.4 | 65* | 0.2 | 77*
COc1ccc(-c2nnc(SCC(=O)NCc3ccco3)o2)cc1 | 1.3 | -30 | 0.3 | 65*
COCCCNc1cc(C)nc2ccccc12 | 0.9 | 5 | 1 | 2
CCOC(=O)c1cnc(-n2nc(C)cc2C)nc1NC | 0.7 | 26 | 0.7 | 31
N#CC1=C(N)OC2=C(C(=O)CCC2)C1CCc1ccccc1 (stereo not given) | 0.1 | 92* | 0.1 | 94*
Cc1ccc(Cl)cc1N1CCN(C(=O)c2cc3c(=O)n(C)c4ccccc4c3n2C)CC1 | 0 | 98* | 0.2 | 77*
Cc1nc(NC(C)c2ccccc2)c2c3c(sc2n1)CCC3 (stereo not given) | 0.4 | 56* | 0.2 | 84*
CC(C)NC(=O)c1ccc(COCC(F)(F)C(F)F)cc1 | 1.2 | -23 | 0.2 | 84*
CC1CCN(C(=O)CSc2nnc(CNC(=O)COc3ccc(Cl)cc3)o2)CC1 | 0.4 | 57* | 0.3 | 67*
COc1cc2cc(CN(CCN3CCCC3)C(=O)Nc3ccc(F)cc3)c(=O)[nH]c2cc1OC | 1 | 2 | 1.1 | -10
O=C1NC2=C(C(=O)CCC2)C(c2ccc3ncccc3c2)N1 (stereo not given) | 1 | -1 | 1.1 | -8
COC(=O)C1CSC(C(=O)OC)N1C(=O)Nc1ccc(Cl)cc1 (stereo not given) | 0.9 | 12 | 0.3 | 69*
CCN1CCN(C(c2cccs2)C(C)NC(=O)c2c(F)cccc2F)CC1 (stereo not given) | 1.1 | -10 | 0.9 | 11
Nc1nc(-c2ccccc2)cs1 | 1.1 | -6 | 1 | 4
SMILES | CYP2C9 activ | CYP2C9 inhib | CYP2C19 act | CYP2C19 inhib
N#CCC(CNc1ncc(C(F)(F)F)cc1Cl)OC(=O)c1cccc(C(F)(F)F)c1 (stereo not given) | 1 | 4 | 0.4 | 63*
CCC(C)NCCOc1ccc(Br)cc1 (stereo not given) | 0.9 | 8 | 0.7 | 26
O=C(O)COc1ccc(NC(=O)c2ccco2)cc1 | 2.6* | -161 | 0.9 | 8
CCCC(=O)Nc1nc(-c2ccc3c(c2)CCN3S(C)(=O)=O)cs1 | 0.8 | 16 | 0.7 | 32
O=C(CCSc1ccccc1)NCC1CCCO1 (stereo not given) | 1 | 1 | 0.3 | 72*
Cc1noc(C)c1COC(=O)CCc1nc2ccccc2s1 | 0.5 | 48 | 0.4 | 59*
Cc1cc(C)nc(N2CCN(c3nc(C)cc(C)n3)CC2)n1 | 1.1 | -11 | 1.1 | -13
CCCSc1nc(C)c(-c2csc(C(C#N)=C3CCCC3)n2)cc1C#N | 0.7 | 28 | 0.9 | 13
O=C(O)CCS(=O)(=O)Cc1ccccc1F | 1 | 2 | 0.9 | 9
COc1ccccc1NC(=O)C1CC(=O)N(c2ccc(F)cc2)C1 (stereo not given) | 0.9 | 9 | 0.8 | 21
CCCOC(=O)C1C2C=CC(C2)C1C(=O)OCC(=O)c1ccccc1 (stereo not given) | 0.3 | 75* | 0.1 | 91*
CCCCn1c(SCc2cc(=O)n3ccsc3n2)nc2cc(C(=O)OC)ccc2c1=O | 0.9 | 12 | 1 | -3
Cn1c(NC(=O)c2ccccc2)c(-c2ccccn2)c(=O)c2ccccc21 | 0.7 | 28 | 1.1 | -11
Cc1ccc(OCC(=O)NCc2cccs2)cc1 | 0.9 | 13 | 0.3 | 71*
CCOC(=O)c1c(NC(=O)c2nc3n(n2)C(C(F)F)CC(C)N3)sc2c1CCCC2 (stereo not given) | 0.6 | 38 | 0.8 | 19
Cc1ccc(C(c2sc3ncnn3c2O)N2CC(C)CC(C)C2)cc1 (stereo not given) | 0.7 | 27 | 0.2 | 76*
CCCCn1c(C)cc(C)c(S(=O)(=O)c2ccccc2C)c1=O | 0.6 | 41 | 0.5 | 53*
CCC(C)NC(=O)C(Cc1ccccc1)n1cccc1 (stereo not given) | 0.4 | 60* | 0.4 | 62*
CCOC(=O)c1oc2ccccc2c1NC(=O)c1ccc(Cl)s1 | 1 | 2 | 1.1 | -7
CCn1cc(C2=NOC(C(=O)Nc3ccccc3C(=O)OC)C2)c(C)n1 (stereo not given) | 2.5* | -148 | 0.8 | 24
CCN(CC)S(=O)(=O)c1ccc(NC(=O)COC(=O)CN2C(=O)c3ccccc3C2=O)cc1 | 0.2 | 81* | 0.7 | 33
CC(C)(C)N=C1NC(=NC(C)(C)C)c2ccccc21 | 0.9 | 9 | 1 | -1
Cc1cc(C(=O)CNCc2ccco2)c(C)n1-c1ccc(F)cc1 | 0.7 | 28 | 0.5 | 51*
OC1CCN(C(c2ccc3ncccc3c2)c2nnnn2C2CCCCC2)CC1 (stereo not given) | 1.1 | -8 | 1.1 | -14
COc1ccc(C2C(C#N)=C(N)N3C(=C2C#N)Sc2ccccc23)cc1 (stereo not given) | 0.8 | 18 | 0.9 | 8
COc1ccc(NC(=O)c2ccc(C)cc2Cl)c([N+](=O)[O-])c1 | 3.6* | -259 | 0.7 | 35
COc1ccc(-c2nnc(SCC(=O)NC(=O)NCc3ccccc3)o2)cc1 | 1.9 | -95 | 0.6 | 42
CCc1nc(SCC(=O)N2CCC(Cc3ccccc3)CC2)c2c(=O)n(C)c(=O)n(C)c2n1 | 0.9 | 10 | 0.9 | 12
C=C(C)CSc1nnc(CCNC(=O)OC(C)(C)C)o1 | 0.7 | 34 | 0.1 | 87*
